Source: PubChem (National Center for Advancing Translational Sciences (NCATS))
LASV entry inh: inhibitors of Lassa virus binding or cell entry; Lassa virus pseudotype entry inhibition, cell reporter; Potency, µM (top dose mostly 37.9 µM), hits mostly inhibitors; 300,000 compounds, 1.2% hits; AID 540256; calls by dose curve; tested in HEK293 cells; further: nearly all actives have a fitted effect of over 50% in size
HCMV inh: blocks human cytomegalovirus replication; HFF cells, HCMV-luciferase reporter, 72 h; stronger effect = lower value; activity change, negative = inhibition, % at 57.5 µM; 410,000 compounds, 4.5% hits; in the data active means activity change below about -60%; inconclusive means no clear call, values can overlap the other calls; inactive means above about -39%
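Compounds were evaluated in HFFs infected with an HCMV luciferase reporter virus (MOI 1 PFU/cell). Luciferase in lysates collected 72 h post infection served as the replication measure.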
HCV inhibitor: inhibitors of hepatitis C virus infection; Huh7.5.1 HCVcc-Cre infection, luciferase reporter, 44 h; Potency, µM (highest dose often 41.8 µM), hits mostly inhibitors; 340,000 compounds, 3.4% hits; AID 651820
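After 44 h co-culture of compound, cells and HCVcc-Cre (~0.5 moi), substrate is added for 15 min at room temperature and luciferase measured over 15 sec. Cells were seeded at 1,000/well and pre-cultured 4 h.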
Pf growth 96h: P. falciparum growth inhibition at 96 hour, primary screen for plastid delayed-death inhibitors; AID 504834; Potency, µM (doses to about 28.7 µM), most hits filed as inhibitors; P. falciparum luciferase reporter growth, 96 h; 320,000 compounds, 6.9% hits
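Cell-based qHTS: luciferase-tagged P. falciparum in erythrocytes (2% hematocrit, 0.05% parasitemia final) incubated with compounds for 96 hours, 37 C, 5% CO2; luciferase detection reagent then added and luminescence measured.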
Pf growth 48h: P. falciparum growth inhibition at 48 hours (one generation); P. falciparum luciferase growth in erythrocytes, 48 h; Potency, µM (top dose mostly 28.7 µM), usual class: inhibitors; 310,000 compounds, 5.9% hits; AID 504832
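Parasite viability was followed by luminescence of a genomically integrated firefly luciferase. Cultures held 0.1% parasitemia at 2% hematocrit (final), incubated under 5% CO2 at 37 C.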
Marburg entry inh: inhibitors of Marburg virus binding or cell entry. AID 540276. 300,000 compounds, 1.8% hits. Marburg virus pseudotyped entry inhibition, cell reporter. Potency, µM (doses to about 37.8 µM), actives largely listed as inhibitors; calls by dose curve; tested in HEK293 cells
A number is an active result; . = inactive; ? = inconclusive; / = not tested or not shown; [ ] = dose if it differs, or a comment. Compounds with a hit are over-represented: about 14% of the library has one in this group of screens. Unless noted, the call rests on the fitted dose curve; in most records, active means well fitted inhibition curve with a large enough effect; inconclusive means small, poorly fitted or top-dose-only effect, or another doubt; inactive means no such curve, though single readings can be large or run the other way.

SMILES | LASV entry inh | HCMV inh | HCV inhibitor | Pf growth 96h | Pf growth 48h | Marburg entry inh
CC1CCN(CCCn2c(=S)[nH]c3ccccc3c2=O)CC1 | . | . | . | . | . | .
O=C(c1ccc(OC2CCN(C/C=C/c3ccccc3)CC2)cc1)N1CCCC1 | . | . | . | 10.4µM | 2.94µM | ?
CC(=O)Nc1ccc(-c2csc(NC(=O)C3CSC4(C)CCC(=O)N34)n2)cc1 (stereo not given) | . | . | . | . | ? | .
COc1ccc(C(CNC(=O)COc2ccccc2)N2CCCCC2)cc1 (stereo not given) | / | . | ? | 14.7µM | ? | /
CN(CC(=O)Nc1c(Cl)cccc1Cl)CC(=O)N1CCc2ccccc21 | / | . | / | / | / | /
CCOC(=O)C1=CN(Cc2ccco2)S(=O)(=O)NC1CC (stereo not given) | / | . | ? | / | / | /
CC(OC(=O)c1cccc(S(=O)(=O)N2CCCCC2)c1)C(=O)NCC1CCCCC1 (stereo not given) | . | / | . | . | . | .
Cc1cc(C)cc(NC(=O)CCN2C(=O)c3ccccc3S2(=O)=O)c1 | / | . | . | . | . | /
CCOC(=O)c1c(NC(=O)C(Sc2ccccc2)c2ccccc2)sc(C(=O)N(C)C)c1C (stereo not given) | 15.8µM | . | ? | ? | 3.29µM | ?
O=C(N/N=C\c1cccc(Cl)c1)c1n[nH]c2c1CCCC2 | ? | . | . | . | . | ?
CC(C)CC(=O)NC(=S)Nc1ccc(N2CCN(C(=O)c3cccs3)CC2)cc1 | 5.6µM | . | ? | ? | 10µM | ?
CC(OC(=O)c1ccc(-c2ccc(O)cc2)cc1)C(=O)NC1CCCCC1C (stereo not given) | . | . | 12.6µM | ? | . | ?
CCN(CC)CCNC(=O)c1ccc(NC(=O)c2ccc(Cl)c(S(=O)(=O)Nc3ccccc3OC)c2)cc1 | / | / | / | 2.3µM | ? | .
CC(=O)N1CCN(c2ccc(Oc3ncnc4sccc34)cc2)CC1 | . | -75.2 | ? | ? | / | .
COc1ccc(S(=O)(=O)N2CCN(C(=O)c3cc4c(s3)CCC4)CC2)cc1 | ? | -78.0 | . | / | / | .
Cc1ccc(NC(=O)CCC(=O)N/N=C/c2ccc([N+](=O)[O-])o2)cc1C | / | ? | ? | 1.9µM | 7.4µM | /
Cc1nnc(SCC(=O)N/N=C/c2ccc(-c3ccc(C)c(Cl)c3)o2)s1 | ? | -65 | . | ? | . | .
CCC(=O)N1CCc2cc(Br)cc(S(=O)(=O)NCCN3CCCC3)c21 | . | . | . | . | / | ?
Cc1ccc(NC(=O)Cn2cnc3c2c(=O)n(C)c(=O)n3C)cc1C | . | . | / | / | / | /
CC1(C)Nc2ccccc2C(=O)N1c1ccc(Br)cc1 | ? | . | . | / | / | .
CCC(=O)c1cc(F)ccc1OCC(=O)N1CCN(c2ccc(F)cc2)CC1 | / | . | ? | . | . | /
O=C(NCCc1ccccc1)C1CCN(c2nc3ccccc3o2)CC1 | . | . | . | . | . | .
CCOc1cc(/C=C(/C#N)c2nc3ccccc3[nH]2)ccc1Oc1ccc([N+](=O)[O-])cn1 | ? | . | ? | 2.33µM | ? | ?
CCOc1ccc(-n2c(CC)nc3c(cnn3-c3ccc(Cl)cc3)c2=O)cc1 | ? | . | / | / | / | .
Cc1cccc(OCC(=O)Nc2ncn[nH]2)c1C | / | . | . | . | . | /
SMILES | LASV entry inh | HCMV inh | HCV inhibitor | Pf growth 96h | Pf growth 48h | Marburg entry inh
CCOc1cccc(N2CCN(CCNC(=O)Nc3ccc(C)cc3)CC2)c1C | / | . | 13µM | . | ? | /
CCOC(=O)c1[nH]c2c(c1C)C(=O)CC(c1ccc(F)cc1)C2 (stereo not given) | / | ? | ? | ? | . | /
O=C(C(=O)N1CCC(c2ccccc2)CC1)c1ccc(F)c(F)c1 | / | -62.1 | / | / | / | /
CC(C)(C)c1ccc(-c2nc3c(C#N)c(-c4ccc5c(c4)OCO5)ccn3n2)cc1 | . | ? | ? | ? | 8.3µM | .
Cc1ccc(/C=N/NC(=O)c2n[nH]c3c2CCCC3)cc1 | ? | -74.8 | . | . | . | ?
CC1CCN(C(C)C(=O)Nc2cc(S(=O)(=O)N3CCCCC3)ccc2Cl)CC1 (stereo not given) | . | ? | 15.8µM | 9.28µM | 11.7µM | .
COc1cc(N(C)C)ccc1C=c1c2ccccc2n2c1cc(-c1ccccc1)[n+]2C | ? | -99 | 10µM | / | / | ?
COc1ccc(CCNC(=O)c2cc(S(=O)(=O)N3CCCC3)cn2C)cc1OC | / | . | ? | . | . | /
CC1CC(C)CN(c2ncc3c(n2)CC(c2ccccc2)CC3=O)C1 (stereo not given) | 2.8µM | . | . | ? | ? | .
O=C(Nc1nc(-c2ccc3c(c2)OCCO3)cs1)c1ccco1 | / | . | / | / | / | /
COc1cccc(Nc2nc(-c3sc(NC(=O)c4ccco4)nc3C)cs2)c1 | / | . | ? | 13µM | ? | /
CCOc1ccc(CCNC(=O)c2cc3c(-c4ccccc4F)nn(C)c3s2)cc1 | . | . | / | / | / | ?
CCOc1ccc(-n2c(-c3ccc(Br)cc3)cc3c2CC(C)(C)CC3=O)cc1 | ? | . | / | / | / | .
COC(=O)C(C(=O)OC)C(C(=O)OC)C(C(=O)OC)C(=O)OC | . | -88 | . | / | . | ?
CC1=C(C(=O)N(C)C)CC(CC(=O)NC(c2ccccc2)c2ccccc2)C(=O)N1CCCN1CCCC1=O (stereo not given) | / | . | / | / | / | /
O=C(COC(=O)c1cc(S(=O)(=O)N2CCCCC2)ccc1N1CCOCC1)c1ccccc1 | . | . | . | ? | 8.28µM | ?
CCOc1ccc(S(=O)(=O)N(C)CCO)cc1-c1nc2c(C(C)(C)C)nn(C)c2c(=O)[nH]1 | 2.8µM | . | ? | . | 12µM | .
Nc1nc(CCl)nc(Nc2ccccc2)n1 | / | -91 | ? | . | . | /
Clc1ccc(C(c2ccccc2Cl)C(Cl)Cl)cc1 (stereo not given) | . | ? | ? | ? | 10µM | .
CCOC(=O)CN1C2=NCCN2c2ccccc21 | . | . | ? | / | . | .
CCc1nc2c(OCc3ccccc3C)cccn2c1N(C)C(=O)c1ccco1 | / | . | / | / | / | /
C#Cc1ccc([C@@H]2C=C(C(=O)NCc3nc4ccccc4[nH]3)O[C@H](OCC)[C@H]2CCCO)cc1 | / | . | . | ? | ? | /
C=CCOC(=O)Cn1cnc2c(sc3nc(C)cc(C)c32)c1=O | / | ? | . | . | ? | .
Cn1cccc1/C=N/NC(=O)c1sc2ccccc2c1Cl | . | -102 | . | . | . | .
O=C(Nc1cccc(OC(F)(F)F)c1)C1Cc2c(-c3ccco3)ccnc2O1 (stereo not given) | / | . | / | / | / | /
CC(C)CC(=O)NC(=S)N1CCN(c2ccc([N+](=O)[O-])cc2Cl)CC1 | . | -67.2 | . | ? | . | .
CCC(=O)N1CCc2cc(S(=O)(=O)CCC(=O)N3CCN(c4ccc(F)cc4)CC3)ccc21 | / | . | . | 1µM | . | /
Cc1ccc2ccc3cc(C(=O)Nc4ccc(C)c(F)c4)nc3c2[nH]1 | ? | -76 | / | / | / | /
Cc1ccc(-n2c(C)cc(/C=C(\C#N)C(=O)Nc3ccc(C)c(C)c3)c2C)cc1 | . | . | / | / | / | ?
